In PubChem BioAssay AID1159580 (chemical genetic matrix, 2015):
Hit rate of the full screen: of about 5,500 compounds, about 2,000 (36%) were called active. Inconclusive results (about 18%) are left out. This is one part of the list. Unmarked numbers belong to inactive results. Cut-off read from the data, not from the text of the source: active = normalized growth mostly below about 0.91 (no sharp cut-off); inconclusive = no clear call, values can overlap the other calls; inactive = mostly above about 0.92.

Experiment: chemical genetic growth profiling, strain panel (AID 1159580);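 note: tested at 20 µM; growth read once vehicle control cultures reached saturation at 30 °C; 1 = growth at the plate median or of vehicle wells; lower values mean less growth of the strain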
Details: growth OD

CCCCCCc1ccc(O)cc1O
normalized growth (S. cerevisiae deletion strains, locus YJL187C, strain SWE1, active compounds read low): 0.952
normalized growth (S. cerevisiae deletion strains, locus YJR043C, strain POL32, active compounds read low): 0.876
normalized growth (S. cerevisiae deletion strains, locus YJR066W, strain TOR1, active compounds read low): 0.813 (active)
normalized growth (S. cerevisiae deletion strains, locus YKL009W, strain mrt4, active compounds read low): 0.868 (active)
normalized growth (S. cerevisiae deletion strains, locus YKL068W, active compounds read low): 0.967
normalized growth (S. cerevisiae deletion strains, locus YKL085W, strain MDH1 (second series), active compounds read low): 0.954
normalized growth (S. cerevisiae deletion strains, locus YKL085W, strain MDH1, active compounds read low): 0.954
normalized growth (S. cerevisiae deletion strains, locus YKL160W, strain elf1, active compounds read low): 0.901 (active)
normalized growth (S. cerevisiae deletion strains, locus YKL190W, strain CNB1, active compounds read low): 0.944
normalized growth (S. cerevisiae deletion strains, locus YKR001C, strain vps1, active compounds read low): 0.325 (active)
normalized growth (S. cerevisiae deletion strains, locus YKR026C, strain gcn3, active compounds read low): 0.972
normalized growth (S. cerevisiae deletion strains, locus YKR091W, strain srl3, active compounds read low): 0.973
normalized growth (S. cerevisiae deletion strains, locus YLL001W, strain dnm1, active compounds read low): 0.935
normalized growth (S. cerevisiae deletion strains, locus YLL026W, active compounds read low): 0.915 (active)
normalized growth (S. cerevisiae deletion strains, locus YLL041C, strain sdh2, active compounds read low): 0.973
normalized growth (S. cerevisiae deletion strains, locus YLR027C, strain aat2, active compounds read low): 0.855 (active)
normalized growth (S. cerevisiae deletion strains, locus YLR039C, strain RIC1, active compounds read low): 0.291 (active)
normalized growth (S. cerevisiae deletion strains, locus YLR058C, strain SHM2, active compounds read low): 0.915
normalized growth (S. cerevisiae deletion strains, locus YLR102C, strain apc9, active compounds read low): 0.955
normalized growth (S. cerevisiae deletion strains, locus YLR113W, strain HOG1, active compounds read low): 0.744 (active)
normalized growth (S. cerevisiae deletion strains, locus YLR221C, strain rsa3, active compounds read low): 0.824 (active)
normalized growth (S. cerevisiae deletion strains, locus YLR258W, strain gsy2, active compounds read low): 0.891 (active)
normalized growth (S. cerevisiae deletion strains, locus YLR262C, strain YPT6 (second series), active compounds read low): 0.582 (active)
normalized growth (S. cerevisiae deletion strains, locus YLR262C, strain YPT6, active compounds read low): 0.449 (active)
normalized growth (S. cerevisiae deletion strains, locus YLR268W, strain sec22, active compounds read low): 0.913
normalized growth (S. cerevisiae deletion strains, locus YLR320W, strain mms22, active compounds read low): 0.74 (active)
normalized growth (S. cerevisiae deletion strains, locus YLR330W, strain CHS5, active compounds read low): 0.872 (active)
normalized growth (S. cerevisiae deletion strains, locus YLR342W, strain FKS1 (second series), active compounds read low): 0.87
normalized growth (S. cerevisiae deletion strains, locus YLR342W, strain FKS1, active compounds read low): 0.973
normalized growth (S. cerevisiae deletion strains, locus YLR357W, strain rsc2, active compounds read low): 1.07
normalized growth (S. cerevisiae deletion strains, locus YLR370C, strain arc18, active compounds read low): 0.925
normalized growth (S. cerevisiae deletion strains, locus YLR371W, strain rom2, active compounds read low): 0.622 (active)
normalized growth (S. cerevisiae deletion strains, locus YLR384C, strain iki3, active compounds read low): 0.997
normalized growth (S. cerevisiae deletion strains, locus YLR418C, strain cdc73, active compounds read low): 0.767 (active)
normalized growth (S. cerevisiae deletion strains, locus YML016C, strain PPZ1, active compounds read low): 0.947
normalized growth (S. cerevisiae deletion strains, locus YML032C, strain rad52, active compounds read low): 0.784 (active)
normalized growth (S. cerevisiae deletion strains, locus YML120C, strain ndi1, active compounds read low): 0.836 (active)
normalized growth (S. cerevisiae deletion strains, locus YML124C, strain tub3, active compounds read low): 0.934
normalized growth (S. cerevisiae deletion strains, locus YMR058W, strain fet3, active compounds read low): 0.881 (active)
normalized growth (S. cerevisiae deletion strains, locus YMR078C, strain ctf18, active compounds read low): 0.912 (active)
normalized growth (S. cerevisiae deletion strains, locus YMR125W, strain sto1, active compounds read low): 1.04
normalized growth (S. cerevisiae deletion strains, locus YMR129W, active compounds read low): 0.976
normalized growth (S. cerevisiae deletion strains, locus YMR205C, strain PFK2, active compounds read low): 0.749 (active)
normalized growth (S. cerevisiae deletion strains, locus YMR223W, strain ubp8, active compounds read low): 0.801 (active)
normalized growth (S. cerevisiae deletion strains, locus YMR231W, strain pep5, active compounds read low): 0.999
normalized growth (S. cerevisiae deletion strains, locus YMR307W, strain GAS1, active compounds read low): 0.563 (active)
normalized growth (S. cerevisiae deletion strains, locus YNL067W, strain RPL9B, active compounds read low): 0.779 (active)
normalized growth (S. cerevisiae deletion strains, locus YNL071W, strain lat1, active compounds read low): 0.64 (active)
normalized growth (S. cerevisiae deletion strains, locus YNL183C, strain NPR1, active compounds read low): 0.813 (active)
normalized growth (S. cerevisiae deletion strains, locus YNL209W, strain ssb2, active compounds read low): 0.972
normalized growth (S. cerevisiae deletion strains, locus YNL233W, strain BNI4, active compounds read low): 0.858 (active)
normalized growth (S. cerevisiae deletion strains, locus YNL248C, strain rpa49, active compounds read low): 0.84 (active)
normalized growth (S. cerevisiae deletion strains, locus YNL250W, strain rad50, active compounds read low): 0.986
normalized growth (S. cerevisiae deletion strains, locus YNL271C, strain bni1, active compounds read low): 0.952
normalized growth (S. cerevisiae deletion strains, locus YNL298W, strain CLA4, active compounds read low): 0.831 (active)
normalized growth (S. cerevisiae deletion strains, locus YNL307C, strain MCK1, active compounds read low): 0.322 (active)
normalized growth (S. cerevisiae deletion strains, locus YNL322C, strain KRE1 (second series), active compounds read low): 0.927
normalized growth (S. cerevisiae deletion strains, locus YNR049C, strain mso1, active compounds read low): 0.978
normalized growth (S. cerevisiae deletion strains, locus YNR052C, strain pop2, active compounds read low): 0.77 (active)
normalized growth (S. cerevisiae deletion strains, locus YOL012C, strain htz1): 1.21
normalized growth (S. cerevisiae deletion strains, locus YOL147C, strain pex11, active compounds read low): 0.803 (active)
normalized growth (S. cerevisiae deletion strains, locus YOR001W, strain rrp6, active compounds read low): 0.876 (active)
normalized growth (S. cerevisiae deletion strains, locus YOR061W, strain CKA2, active compounds read low): 0.962
normalized growth (S. cerevisiae deletion strains, locus YOR069W, strain VPS5, active compounds read low): 0.97
normalized growth (S. cerevisiae deletion strains, locus YOR070C, strain gyp1, active compounds read low): 0.95
normalized growth (S. cerevisiae deletion strains, locus YOR080W, strain dia2, active compounds read low): 0.969
normalized growth (S. cerevisiae deletion strains, locus YOR083W, strain WHI5, active compounds read low): 0.908
normalized growth (S. cerevisiae deletion strains, locus YOR106W, strain vam3, active compounds read low): 0.837 (active)
normalized growth (S. cerevisiae deletion strains, locus YOR136W, strain idh2, active compounds read low): 0.928
normalized growth (S. cerevisiae deletion strains, locus YOR144C, strain elg1, active compounds read low): 0.861 (active)
normalized growth (S. cerevisiae deletion strains, locus YOR184W, strain ser1, active compounds read low): 0.685 (active)
normalized growth (S. cerevisiae deletion strains, locus YOR231W, strain MKK1, active compounds read low): 0.801 (active)
normalized growth (S. cerevisiae deletion strains, locus YOR265W, strain rbl2, active compounds read low): 0.957
normalized growth (S. cerevisiae deletion strains, locus YOR270C, strain vph1, active compounds read low): 0.73 (active)
normalized growth (S. cerevisiae deletion strains, locus YOR290C, strain snf2, active compounds read low): 0.819 (active)
normalized growth (S. cerevisiae deletion strains, locus YOR316C, strain cot1, active compounds read low): 0.956
normalized growth (S. cerevisiae deletion strains, locus YPL051W, strain arl3, active compounds read low): 0.705 (active)
normalized growth (S. cerevisiae deletion strains, locus YPL078C, strain atp4, active compounds read low): 0.891 (active)
normalized growth (S. cerevisiae deletion strains, locus YPL106C, strain sse1, active compounds read low): 1.05
normalized growth (S. cerevisiae deletion strains, locus YPL240C, strain hsp82, active compounds read low): 0.924 (active)
normalized growth (S. cerevisiae deletion strains, locus YPL241C, strain CIN2, active compounds read low): 0.953
normalized growth (S. cerevisiae deletion strains, locus YPL256C, strain CLN2, active compounds read low): 0.782 (active)
normalized growth (S. cerevisiae deletion strains, locus YPR119W, strain clb2, active compounds read low): 0.956
normalized growth (S. cerevisiae deletion strains, locus YPR141C, strain kar3, active compounds read low): 0.963
normalized growth (S. cerevisiae deletion strains, locus YPR163C, strain tif3, active compounds read low): 0.906 (active)
normalized growth (S. cerevisiae deletion strains, locus YPR167C, strain met16, active compounds read low): 0.868 (active)
normalized growth (S. cerevisiae deletion strains, strain wtn01, active compounds read low): 0.768 (active)
normalized growth (S. cerevisiae strains, strain wild type, active compounds read low): 0.926
